For 111 compounds, outcome results are on record in PubChem BioAssay AID504861 (Broad Institute, 2011).

Out of some 1,200 compounds screened, about 290 (24%) were called active. Another 3% or so got no clear call; they are omitted.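 The calls were made as follows: active = compounds lowering cell viability signal with fitted half-maximal concentration at most ten times their highest tested concentration; inconclusive = flat fit with 30 to 70% signal loss, or poor fit; inactive = the rest.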 Only a sample is shown. Measured potencies and affinities stand elsewhere.

The experiment is described as follows: cytotoxicity in HEK293T cells – cell-based, CellTiter-Glo luminescence, cherry-picks, cytotoxicity control for LMP1 NF-kB inhibitor project, dose response (AID 504861). Particulars: HEK293T viability, CellTiter-Glo ATP luminescence, 48 h; series mostly up to 26 µM. (In general: In ATP-based viability assays light output follows the ATP content of the culture.)
With `CCn1c2ccccc2c2cc(NC(=O)c3ccccc3-c3ccccc3C(=O)O)ccc21`, the call was inactive.

In the case of `CCN(CC)Cc1cc(Nc2ccnc3cc(Cl)ccc23)ccc1O`, the call was inactive.

In the case of `O=S(=O)(c1ccc2c(c1)C(=NO)c1cc(S(=O)(=O)N3CCCCC3)ccc1-2)N1CCCCC1`, the call was inactive.

As for `Nc1nc(N)nc(-c2cc(Cl)ccc2Cl)n1`, the compound was called inactive.

Take `CCCc1cc(=O)c2c(O)ccc(OC)c2o1`: the outcome was inactive.

Consider `CC1CCC(NC(=O)CC2Oc3ccccc3NC2=O)CC1` (stereo unspecified), for which the result was inactive.

On to `O=S(=O)(c1ccccc1)N1CCN(c2cc(-c3ccccc3)nc3ncnn23)CC1`, for which the compound was called inactive.

As to `Cn1cccc1CC(=O)NNC(=S)Nc1ccccc1Cl`, the compound was called inactive.

In the case of `COc1ccccc1NC(=O)C(=O)N/N=C(\C)CC(=O)Nc1ccccc1C(F)(F)F`, the result was inactive.

As for `CC(C)(C)n1nc(-c2ccc(F)cc2)c2c(N)ncnc21`, the result was inactive.

In the case of `CCc1nnc(NC(=O)c2cc(S(=O)(=O)N3CCN(CC)CC3)ccc2Cl)s1`, the compound was called inactive.

On to `COc1ccc(CCC(=O)Nc2ccc(C)c([N+](=O)[O-])c2)cc1`, for which the compound was called inactive.

Regarding `CN(C)S(=O)(=O)c1cccc(NC(=O)c2n[nH]c(=O)c3ccccc23)c1`, the outcome was inactive.

Turning to `CCc1ccc(-c2nnn(CCC(=O)OC)n2)cc1`, the result was inactive.

For `Oc1cccc(/C=N/NC(=S)NCCN2CCOCC2)c1O`, the outcome was inactive.

Turning to `Cc1ccc(C(=O)Nc2cccc(C(=O)N/N=C/c3ccccc3F)c2)cc1`, the outcome was inactive.

On to `COc1ccccc1C1(CC(=O)O)CCOC(C)(C)C1` (stereo unspecified), for which the call was inactive.

In the case of `CCCN1C(=O)C2(SC(NC(C)=O)=NN2C(C)=O)c2cc(C)cc(C)c21` (stereo unspecified), the compound was called inactive.

As to `COc1ccc(OC)c2c1sc(=NC(=O)c1ccco1)n2C`, the call was inactive.

For `Cc1ccc(NC(=S)Nc2cccc(S(=O)(=O)Nc3c(C)n(C)n(-c4ccccc4)c3=O)c2)cc1`, the compound was called inactive.

Turning to `Cc1ccc(C)c(S(=O)(=O)N2CCN(C(=O)c3ccc(C)s3)CC2)c1`, the outcome was inactive.

With `O=C(Cn1ccc(C(F)(F)F)n1)Nc1cccc(S(=O)(=O)N2CCCCC2)c1`, the outcome was inactive.

In the case of `Cc1ccc(S(=O)(=O)N[C@H](C(=O)N2CCC(C(=O)N[C@@H](CC(=O)O)C(=O)O)CC2)C(C)C)cc1`, the call was inactive.

Turning to `C=CCn1c(C)c(C(C)=O)c(N2CCN(C(c3ccccc3)c3ccccc3)CC2)nc1=S`, the result was inactive.

With `COc1ccccc1OCc1ccc(C(=O)c2ccccc2)cc1`, the call was inactive.

Consider `COC(=O)c1ccc(COc2ccccc2/C=C/C(=O)c2ccc(OCC(=O)O)cc2)cc1`, for which the call was inactive.

For `COc1cccc(C(=O)N2CCN(c3nc4cc(C)cc(C)c4cc3C#N)CC2)c1`, the outcome was inactive.

On to `Cc1ccc(N2CCN(C3=NC(=O)/C(=C\c4cn[nH]c4-c4ccccc4)S3)CC2)cc1`, for which the call was inactive.

Consider `Cc1cnc(NC(=O)c2ccc(OCC3CCCO3)cc2)s1` (stereo unspecified), for which the outcome was inactive.

For `O=C(CSc1nnc(NC(=O)c2ccc3c(c2)OCO3)s1)NCc1ccco1`, the compound was classed as inactive.

Take `COc1ccc(C(=O)N(CN2CCCC2=O)c2cc(C)on2)cc1OC`: the call was inactive.

In the case of `COc1ccc(/C=C\C(=O)NCc2ccc3c(c2)cc(C)n3C)cc1OC`, the compound was called inactive.

`O=C(C[n+]1ccccc1)N/N=C/c1ccc(O)cc1`: the result was inactive.

Consider `CCCCNC(=S)Nc1ccc([N+](=O)[O-])cc1`, for which the result was inactive.

As to `O=C(CCN1CCC(c2ccccc2)C1)c1ccc2c(c1)OCCO2` (stereo unspecified), the compound was called inactive.

On to `CC(=O)Nc1ccc(OCCCNC(=O)c2c(-c3ccccc3)noc2C)cc1`, for which the compound was called inactive.

`CC(C)c1ccc(OCc2cccc(C(=O)N/N=C/c3cccnc3)c2)cc1`: the compound was classed as inactive.

For `O=C(CCc1ccccc1Cl)N1CCN(S(=O)(=O)c2ccccc2)CC1`, the outcome was inactive.

On to `O=C(O)c1ccc(N/N=C/c2cc3cc4c(cc3nc2Cl)OCCO4)cc1`, for which the compound was classed as inactive.

With `O=C(Cc1cccc2ccccc12)Nc1ccc(-c2cc3ccccc3oc2=O)cc1`, the result was inactive.

As for `NC(=O)N/N=C/c1ccc(N2CCOCC2)s1`, the compound was classed as inactive.

Consider `CC1(C)CC(NS(=O)(=O)c2ccc(F)cc2)CC(C)(C)N1`, for which the compound was classed as inactive.

`O=[N+]([O-])c1ccc(N2CCN(Cc3cccc([N+](=O)[O-])c3)CC2)cc1`: the outcome was inactive.

Consider `O=c1[nH]c(=O)n([C@H]2C[C@H](O)[C@@H](CO)O2)cc1F`, for which the compound was called inactive.

Turning to `c1ccc(-c2nnc(-c3ccccn3)s2)nc1`, the outcome was inactive.

As to `Cc1c(NC(=O)c2cccc(NC(=O)COc3ccccc3C#N)c2)c(=O)n(-c2ccccc2)n1C`, the compound was classed as inactive.

For `Cc1ccc(C(=O)Nc2cccc(C(=O)O)c2)cc1S(=O)(=O)N1CCCCC1`, the call was inactive.

Turning to `COc1ccc(C=NNc2nc3ccccc3s2)cc1`, the outcome was inactive.

For the compound `Cc1nc(Nc2nc3ccccc3o2)nc2c1CCC2`, the result was inactive.

Consider `Cc1cccc(C)c1Nc1nc2ccccc2o1`, for which the result was inactive.

`CC1CCCN(C(=O)COC(=O)c2n[nH]c3ccccc23)C1` (stereo unspecified): the call was inactive.

With `COc1c(S(=O)(=O)N2CCN(c3ccc(F)cc3)CC2)ccc(Cl)c1Cl`, the result was inactive.

For `CC(=O)c1ccc(-c2nc3c4ccccc4ccn3c2C(C)=O)o1`, the result was inactive.

As for `Cc1nn(-c2ccccc2)c(Cl)c1C1C(C#N)=C(N)Oc2n[nH]c(C)c21` (stereo unspecified), the outcome was inactive.

As for `CCCCN(c1ccccc1)c1ncnc(N)c1[N+](=O)[O-]`, the call was inactive.

Regarding `OC(CCCN1CCCCC1)(c1ccccc1)c1ccccc1`, the compound was called inactive.

Regarding `CN1CCN(CCOc2ccc(Cc3ccccc3)cc2)CC1`, the outcome was inactive.

Consider `COc1ccc(/C=C/C(=O)OCC(=O)NCc2ccco2)cc1OC`, for which the result was inactive.

Turning to `NNC(=O)c1cccc(COc2ccc3c(c2)CCC3)c1`, the call was inactive.

In the case of `O=c1c([N+](=O)[O-])cn(Cc2ccccc2)c(=O)n1Cc1ccccc1`, the call was inactive.

Take `O=C1CSC(=S)N1Cc1ccccc1`: the result was inactive.

As to `CCOC(=O)C1=C(O)/C(=C/c2ccc(CNC(=O)C(=O)Nc3ccc(C)cc3)o2)N=C1C`, the compound was classed as inactive.

Consider `O=C1CN(C(=O)c2ccc(F)c(S(=O)(=O)N3CCOCC3)c2)c2ccccc2N1`, for which the call was inactive.

Consider `COC(=O)[C@H](C)[C@H]1C[C@]1(C)[C@H](NC(=O)OCc1ccccc1)c1ccccc1`, for which the compound was classed as inactive.

As to `Clc1ccccc1C1=Nn2c(nnc2-c2ccncc2)SC1`, the call was inactive.

Turning to `Cc1cc(N/N=C\c2ccc(Br)cc2)nc(-n2nc(C)cc2C)n1`, the call was inactive.

As for `COc1ccc(S(=O)(=O)N2CCN(C(=S)NCC3CCCO3)CC2)cc1OC` (stereo unspecified), the compound was called inactive.

As to `Oc1c(N=NC(=S)Nc2ccccc2F)c2ccccc2n1Cc1ccccc1Cl`, the result was inactive.

Take `COc1ccc(C2=NN(C(=O)CSC3=NN4CCCC(=O)N=C4S3)C(c3cccc(OC)c3OC)C2)cc1` (stereo unspecified): the call was inactive.

For the compound `O=C(NC1=NCCS1)c1cc2ccccc2o1`, the compound was classed as inactive.

Consider `O=C(O)[C@@H]1[C@H]2C[C@H]3c4[nH]c5ccccc5c4CCN3C[C@@H]2CC[C@@H]1O`, for which the call was inactive.

Regarding `Cc1ccnc(NC(=O)c2ccc(C(=O)c3ccccc3)cc2)c1`, the compound was called inactive.

With `Cc1ccnc(NC(=O)c2ccc(OCC3CCCO3)cc2)c1` (stereo unspecified), the compound was called inactive.

Turning to `COc1ccc(C(c2c(C)n(C)n(-c3ccccc3)c2=O)c2c(C)n(C)n(-c3ccccc3)c2=O)c(OC)c1OC`, the compound was classed as inactive.

As to `CCCNC(=O)N1CCN(S(=O)(=O)c2ccc(C)c(C)c2)CC1`, the outcome was inactive.

`O=C(CCC(=O)NNC(=O)Nc1cccc(Cl)c1)NCc1ccccc1`: the outcome was inactive.

As for `Cc1cc(NCCCn2ccnc2)n2ncc(-c3ccccc3)c2n1`, the call was inactive.

Turning to `O=C(Nc1cnc2ccccn2c1=O)c1ccc(Cl)cc1Cl`, the call was inactive.

In the case of `O=C1c2cccc3c(O)ccc(c23)C(=O)N1c1ccc(Cl)cc1`, the call was inactive.

Take `CC(=O)c1ccc(-n2nnnc2SCC(=O)N2CCc3ccccc3C2)cc1`: the result was inactive.

For `COc1cc(N)c(Cl)cc1C(=O)NC1CCN(Cc2ccccc2)CC1`, the call was inactive.

Regarding `CCOc1ccc(NC(=O)c2cnsn2)cc1`, the outcome was inactive.

On to `COc1ccc(-n2c(C)c(C(C)=O)c3cc(O)ccc32)cc1`, for which the result was inactive.

As to `Clc1ccc(-n2nnnc2Sc2ncnc3sccc23)cc1`, the compound was classed as inactive.

Take `O=C(Nc1ccc(Cl)cc1)c1ccco1`: the outcome was inactive.

For `COc1cc2nc(NC(=O)c3ccco3)sc(=O)c2cc1OC`, the call was inactive.

Regarding `COc1cccc(/C=C2\SC(=S)N(CCC(=O)NCCc3ccc(O)cc3)C2=O)c1`, the compound was classed as inactive.

With `COc1ccc(NC(=O)Cn2nnc(C(=O)NCc3ccccc3)c2N)c(OC)c1`, the compound was called inactive.

For the compound `CNC(=O)C1=NCCCc2cc(OC)c(OC)cc21`, the result was inactive.

As for `CCc1ccc(/C=C2\SC(=S)N(CCCC(=O)Nc3ccccn3)C2=O)cc1`, the compound was classed as inactive.

As to `COc1ccc(OC)c2[nH]c(=O)c(CCNC(=O)c3ccc(S(=O)(=O)N(C)C)cc3)cc12`, the result was inactive.

In the case of `O=C(NOCc1ccccc1)c1ccc(Cl)cc1Cl`, the call was inactive.

On to `CCOC(=O)c1nc(NCc2ccccc2F)c2ccccc2n1`, for which the compound was called inactive.

With `C/C(=N\NS(=O)(=O)c1ccc([N+](=O)[O-])cc1)c1cccs1`, the compound was called inactive.

Take `CC1Cc2ccccc2N1c1ncnc(N)c1[N+](=O)[O-]` (stereo unspecified): the result was inactive.

For the compound `O=C(/C=C/Nc1ccc(F)cc1Br)c1ccccc1`, the call was inactive.

Regarding `COc1ccc(C(=O)Nc2nnc(SCC(=O)NC3CC3)s2)cc1`, the outcome was inactive.

As for `O=C(COc1ccc2ccccc2c1)NCCNC(=O)COc1ccc2ccccc2c1`, the call was inactive.

`Cc1ccc(C(=O)CSc2nnnn2C(C)C)c(C)c1`: the outcome was inactive.

Regarding `O=C(Nc1nnc(-c2cccs2)o1)c1cccc(C(F)(F)F)c1`, the result was inactive.

With `COc1ccc(C(=O)Nc2cccc(C(=O)N/N=C/c3ccc(OC)cc3OC)c2)cc1`, the compound was classed as inactive.

Take `COc1ccc(OCc2cccc(C(=O)Nn3cc([N+](=O)[O-])cn3)c2)cc1`: the result was inactive.

Regarding `Cc1ccc(C(=O)N2CCN(c3ccc(NC(=O)CSc4ccc(Cl)cc4)cc3)CC2)cc1`, the compound was called inactive.

For the compound `Cc1nnc(SCc2cnc(-c3ccc(C(C)C)cc3)s2)n1C`, the result was inactive.

Take `Cc1cc(NC(=O)CSc2ccnc(=O)[nH]2)no1`: the compound was classed as inactive.

Consider `O=C1OCCC1Sc1nnc(-c2ccc(Cl)cc2Cl)o1` (stereo unspecified), for which the result was inactive.

With `O=c1[nH]c(Nc2nc3ccccc3o2)nc2c1CCCC2`, the compound was called inactive.

For the compound `O=C(Nc1ccc(CN2CCOCC2)cc1)c1cc2ccccn2n1`, the compound was classed as inactive.

Consider `O=C(CC(c1ccc(F)cc1)c1ccco1)N1CCOCC1` (stereo unspecified), for which the compound was classed as inactive.

Take `Clc1ccc(-c2ccnc(Oc3ccc4ccccc4c3)n2)cc1`: the compound was called inactive.

In the case of `CC(C)(C)c1cc(C(=O)NNC(=O)Nc2cccc(Cl)c2)n(Cc2ccccc2)n1`, the call was inactive.
